UGM FP inh: inhibitors of M. tuberculosis UDP-galactopyranose mutase | P9WIQ1 | purified UGM, fluorescence polarization probe displacement | inhibition, % at 10 µM | 320,000 tested, 0.06% active; in the data active means inhibition above about 10%, passing the limit was not always enough
GDH-TPI counter: GDH-TPI coupled enzyme inhibition counter-screen | GDH-TPI coupled enzyme counterscreen, NADH absorbance | 360,000 tested, 1.2% active | inhibition, % at 4.8 µM | AID 588335; in the data active means inhibition above about 30%
Mtb betalactam: beta-lactam sensitization of Mtb H37Rv; 330,000 tested, 0.27% active; M. tuberculosis H37Rv growth with meropenem, percent inhibition; inhibition, % at 25 µM; call rule not given here;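 further: growth measured after seven days incubation then overnight dye step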
Rv3671c inh: Rv3671c (M. tuberculosis) protease inhibition | P9WHR9 | inhibition, % at 5.96 µM | 320,000 tested, 0.048% active; in the data active means inhibition above about 38%;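 further: extracellular domain of Rv3671c used as enzyme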
Mtb FBA inh: inhibits M. tuberculosis FBA enzyme. purified M. tuberculosis FBA, fluorescence read-out. P9WQA3. 360,000 tested, 2.3% active. inhibition, % at 1 µM; in the data active means inhibition above about 27%
Target sequence (P9WQA3 whole entry, looked up): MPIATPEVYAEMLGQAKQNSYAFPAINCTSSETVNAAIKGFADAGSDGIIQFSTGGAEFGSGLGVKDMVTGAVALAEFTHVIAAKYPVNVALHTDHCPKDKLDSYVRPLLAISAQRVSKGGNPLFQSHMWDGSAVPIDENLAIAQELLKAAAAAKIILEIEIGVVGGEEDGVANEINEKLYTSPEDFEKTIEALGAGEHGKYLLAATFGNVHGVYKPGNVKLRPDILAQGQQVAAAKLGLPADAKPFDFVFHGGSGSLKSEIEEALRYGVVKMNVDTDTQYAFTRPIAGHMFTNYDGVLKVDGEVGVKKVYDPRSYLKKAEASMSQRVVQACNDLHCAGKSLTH
FadD28 FP inh: inhibitors of Mycobacterium tuberculosis FadD28 bisubstrate binding; FadD28 bisubstrate probe binding, fluorescence polarization; inhibition, % at 12.5 µM; 360,000 tested, 0.22% active; in the data active means inhibition above about 8.5%, passing the limit was not always enough
Large screens that a line does not name were inactive. Most compounds without a hit are left out; they make up all but 3.7% or so of the library.

CCCc1cc(=O)oc2c3c(cc(OCC(=O)N[C@@H](CSC)C(=O)O)c12)OC(C)(C)CC3	Mtb FBA inh active (no result: Rv3671c inh)
CNC(=O)C1CCN(S(=O)(=O)c2c(C)noc2/C=C/c2cccc(OC)c2)CC1	GDH-TPI counter 31.7, Mtb betalactam inconclusive
Cc1onc(-c2ccccc2)c1C(=O)N1CCN(c2ccc([N+](=O)[O-])cc2)CC1	none
O=c1[nH]c(/C=C\c2ccc(O)c(O)c2)nc(O)c1[N+](=O)[O-]	none (no result: Rv3671c inh)
Cc1c(-n2cc(C(=O)O)c(=O)c3cc(F)c(N4CCCC4)c(F)c32)c(=O)n(-c2ccccc2)n1C	none
CCOc1ccc(/C=N/NC(=O)c2cc(-c3ccccc3)nc3ccccc23)cc1O	none
COc1ccc(-c2cc(C(=O)NCCc3ccc(S(N)(=O)=O)cc3)c3ccccc3n2)cc1	Mtb FBA inh 67
CCOc1ccc(NC(=O)c2ccc(CC)s2)c([N+](=O)[O-])c1	none
Cc1ccc(C(=O)Nc2cccc(S(=O)(=O)N3CCCCC3)c2)cc1[N+](=O)[O-]	none
COc1cc2c(cc1OC)CN(C(=O)C1CCCN1S(=O)(=O)c1ccc(F)cc1)CC2 (configuration not stated)	none
Cc1ccc(-c2nc3ccccc3[nH]2)cn1	none
CC(=O)Nc1ccccc1NS(=O)(=O)c1ccccc1[N+](=O)[O-]	none
O=C(Oc1ccc2ccc(=O)oc2c1)c1ccc([N+](=O)[O-])cc1	Mtb FBA inh 183
COc1ccc(S(=O)(=O)N2CCCCC2)cc1NC(=O)CN(Cc1ccco1)Cc1ccco1	none
COc1ccccc1-c1ccc(C(=O)O)o1	Mtb FBA inh 131
O=C(CC[C@H]1O[C@@H](n2ccc(=O)[nH]c2=O)[C@H](O)[C@@H]1O)N[C@H](Cc1ccccc1)C(=O)NCc1ccccc1	none (no result: UGM FP inh, GDH-TPI counter, Mtb betalactam, Rv3671c inh)
CCc1nc2ccc(C(=O)N3CCN(c4ccccc4)CC3)cn2c1N(C)CCC(C)C	none (no result: UGM FP inh, Mtb betalactam, Rv3671c inh)
CCN(CC)Cc1c(O)ccc2cc(-c3nc4ccccc4n3C)c(=O)oc12	Mtb FBA inh active
COc1ccc(C(C[N+](=O)[O-])C2(c3ccc(OC)c(OC)c3)C(=O)c3ccccc3C2=O)cc1 (configuration not stated)	GDH-TPI counter 40.7
O=C(O)c1ccc(N/N=C/c2cccc(F)c2)cc1	GDH-TPI counter 36.6 (no result: UGM FP inh)
O=C1OC(c2ccc(Br)cc2)=N/C1=C\N1CC2CC(C1)c1cccc(=O)n1C2 (configuration not stated)	GDH-TPI counter 55.8
COc1ccc(Cn2c(N)c(C#N)c3nc4ccccc4nc32)cc1OC	none
O=[N+]([O-])c1cc(-c2ccc(/C=N/c3nc4ccccn4c3-c3ccco3)o2)ccc1Cl	GDH-TPI counter 37.2
CN(C)c1ccc(-c2nc3ccccc3c(=O)[nH]2)cc1	GDH-TPI counter 73.7
Cc1cccn2c(=O)c3cc(C#N)c(=NC(=O)c4cccs4)n(CCCOC(C)C)c3nc12	Mtb FBA inh active
Cc1noc(/C=C/N(C)C)c1S(=O)(=O)N1CCN(c2ccc(F)cc2)CC1	GDH-TPI counter 34.0
O=C(Cc1ccc(NC(=O)C2CCCN(C(=O)C3CCCCC3)C2)cc1)Nc1ccc(C(=O)N2CCOCC2)cc1 (configuration not stated)	none (no result: UGM FP inh, Mtb betalactam, Rv3671c inh)
COc1cc(/C=N/NC(=O)c2cc(-c3c(C)nn(-c4ccccc4)c3C)n[nH]2)ccc1O	GDH-TPI counter 33
Cc1ccc(S(=O)(=O)N/N=C/c2ccc(O)c(O)c2)cc1[N+](=O)[O-]	GDH-TPI counter 32.9
C/C(=N\NC(=O)c1ccc(N/N=C(\C)c2ccc(O)cc2)cc1)c1ccc(O)cc1	GDH-TPI counter 46
CCOC(=O)C1CCN(Cc2ccccn2)CC1	none (no result: GDH-TPI counter, Mtb FBA inh, FadD28 FP inh)
Cc1ccc(NC2=C([N+](=O)[O-])CS(=O)(=O)C2)cc1	none
COc1cccc2sc3cc(NCc4ccc(C)o4)ccc3c(=O)c12	none
C/C(=N\NS(=O)(=O)c1ccc(C)c([N+](=O)[O-])c1)c1cc2ccccc2o1	GDH-TPI counter 40.8
CCn1c(CSc2nnc(-c3ccncc3)n2CCOC)nc2cc(C(=O)O)ccc21	none
O=C(/C=C/c1cccs1)Nc1nncs1	GDH-TPI counter 70
Cc1ccc(NC(=O)CN2C(=O)N/C(=C/c3ccco3)C2=O)cc1	none
NS(=O)(=O)OCC1CCCCC1	none
COc1ccc2cc(C3=CC(=O)CCC3)ccc2c1	GDH-TPI counter 31 (no result: UGM FP inh, Mtb betalactam, Rv3671c inh)
Cc1ccc2c(CN3CCN(S(=O)(=O)c4ccc(Cl)cc4)CC3)cc(=O)oc2c1C	none (no result: UGM FP inh, Mtb betalactam, Rv3671c inh)
CC1(C(=O)NS(=O)(=O)Cc2ccccc2)CCN1C(=O)C1(c2ccc(Cl)cc2)CC1 (configuration not stated)	none (no result: UGM FP inh, Mtb betalactam, Rv3671c inh)
CCCc1nnc(NC(=O)C(=O)NCCN(C)C)s1	GDH-TPI counter 31 (no result: UGM FP inh, Mtb betalactam, Rv3671c inh)

Screens as filed in PubChem.
